# FMDV RLuc: shows antiviral activity in FMDV Renilla assay. hit rate 0.32% among 120,000. Potency, µM (top dose mostly 57.5 µM), without a hit: top-dose activity change, negative = inhibition, hits mostly inhibitors. FMDV replicon cells, Renilla luciferase signal; further: nearly all actives have a fitted effect of over 55% in size
# FMDV FLuc: FMDV antiviral activity by firefly signal | FMDV antiviral cell assay, firefly luciferase signal | Potency, µM (top dose mostly 57.5 µM), inactives show at the highest dose activity change, negative = inhibition, hits mostly inhibitors | hit rate 0.23% among 120,000; further: nearly all actives have a fitted effect of over 60% in size
# Numbers without * were called inactive; ? = inconclusive; [ ] = another dose, or the depositor's remark. Shown are actives, neighbours in structure and some others; about 0.51% of the full set was active somewhere. The call rests on the fitted dose curve. On the % scale 0 is the no-effect control and ±100 the full control effect; potency means the concentration at half of the fitted maximal effect.
SMILES,FMDV RLuc,FMDV FLuc
CN(C)c1ccc(NC(=O)c2ccc3c(c2)NC(=O)CS3)cc1,11.8%,179.2%
CC(=O)c1cccc(NC(=O)Nc2ccc(Cl)cc2C(F)(F)F)c1,-10.0%,-2.1%
CC(Nc1ccc([N+](=O)[O-])c2nonc12)c1ccc(Cl)cc1 (stereo not drawn),?,-30.7%
Cc1cc(C(=O)Nc2c(C)nn(Cc3ccc(F)cc3)c2C)no1,3.7%,0.6%
N#C/C(=C\c1cccc(OC(=O)c2ccccc2Cl)c1)C(=O)Nc1cccc(C(F)(F)F)c1,1.1%,128.3%
COC(=O)Cc1c(C)c2ccc(OCC(=O)C(C)(C)C)c(C)c2oc1=O,28.2µM*,?
CCc1c(C)nc2n(c1=O)CN(Cc1cccnc1)CN2c1ccc(F)cc1,-8.4%,11.2%
COc1ccc(OC(=O)CSc2nnc(-c3ccc(F)cc3)o2)cc1,-4.9%,-9.9%
CCCN1Cc2cccc(C(=O)Nc3ccccc3Br)c2C1=O,36.4%,1.2%
CCCCCCc1ccc(OC(=O)c2cncc(Br)c2)cc1,7.8%,12.0%
COc1ccc2sc(N(Cc3cccnc3)C(=O)c3cccs3)nc2c1,3.16µM*,?
CCCS(=O)(=O)c1ncc(Cl)c(C(=O)N(Cc2ccccc2)Cc2ccco2)n1,4.5%,22.4µM*
COc1ccc(CCNCc2ccc(Br)cc2)cc1,12.6µM*,0.0%
Fc1ccc(-c2cc(C(F)(F)F)nc(NCc3ccccc3)n2)cc1,-5.4%,-8.9%
Cc1cc(OCC(F)F)ccc1N,3.1%,4.2%
CCNc1nc2c(c(=O)n(C)c(=O)n2C)n1CC(O)COc1ccccc1 (stereo not drawn),-11.4%,-1.3%
CC(=O)NC(NC(C)=O)C(=O)c1ccccc1,1.9%,8.5%
Cc1nnsc1C(=O)Nc1ccc(S(=O)(=O)N2CCCCC2)cc1,-2.9%,-8.9%
Cc1ccc(/C=C(/C#N)C(=O)Nc2cccc3ncccc23)cc1,17.0%,2.0%
Cc1ccccc1CN1CCC(N2CCCCCC2)CC1,?,25.1µM*
Cc1ccc(-n2nc(CO)c(C(=O)NCC(c3ccccc3)c3ccccc3)n2)cc1,-11.7%,-22.5%
O=C(COC(=O)c1ccccc1-c1ccc(C(F)(F)F)cc1)c1ccc([N+](=O)[O-])cc1,-19.5%,-14.7%
Cn1nc(CC(=O)NCC(=O)OCc2ccccc2)c2ccccc2c1=O,9.6%,9.5%
Cc1ccc(-c2nc(S(=O)(=O)c3ccccc3)c(N(C)C)o2)cc1,4.8%,-0.3%
CCN1C(=O)COc2ccc(-c3nc(NC(=O)c4ccccc4)sc3C)cc21,10µM*,14.1µM*
SMILES,FMDV RLuc,FMDV FLuc
CN(CC(=O)C(C#N)c1ccccc1)Cc1ccccc1 (stereo not drawn),0.0%,12.3%
O=S(=O)(Nc1nc2ccccc2nc1Nc1ccccc1)c1ccc(Cl)s1,?,4.47µM*
Cc1cc(C(=O)N2CCN(c3cccc(C(F)(F)F)c3)CC2)cs1,-3.5%,-3.4%
CCOc1cc(C(=O)NCc2n[nH]c(=O)c3ccccc23)cc(OCC)c1OCC,9.5%,8.6%
O=C(NC1CCCCC1C(F)(F)F)c1ccc2ncsc2c1 (stereo not drawn),144.0%,8.91µM*
CS(=O)(=O)N1CCc2cc(C(=O)c3cc4cc(Br)ccc4o3)ccc21,1.7%,20µM*
O=C(N[C@@H]1C[C@H]2CC[C@@H]1C2)c1c(Cl)cccc1Cl,14.5%,-3.9%
CSc1ccc(CN(C)C(=O)CSc2nnc(COc3ccc(Cl)cc3)n2C)cc1,3.98µM*,10µM*
Cc1ccc(NC(=O)N2CCN(c3cc(-c4noc(C)n4)ccc3C)CC2)c(C)c1,-3.7%,11.4%
O=C(Nc1cccc(Br)c1)Nc1ccc2c(c1)N(C(=O)c1ccccc1)CC2,14.1µM*,?
CCOc1ccc(C(=O)Nc2ccc3c(c2)N(C(C)=O)CCC3)cc1OCC,3.7%,?
CCc1noc(C)c1C(=O)Nc1sc2c(c1C(N)=O)CCC2,10.4%,0.0%
COc1cccc2sc(N3CCN(C(=O)CCS(=O)(=O)c4ccc(F)cc4)CC3)nc12,?,35.5µM*
COCCn1c(SCc2nc(-c3cccc(C(F)(F)F)c3)no2)nc2ccsc2c1=O,-14.8%,-15.8%
CCN(CC)S(=O)(=O)NCc1ccnc(N2CCN(c3ccc(F)cc3)CC2)c1,10µM*,?
Cc1ccc(CN2C3=NCCCN3c3ccccc32)cc1,-7.7%,7.5%
COc1ccc(C(=O)Nc2nc3c(s2)CCCC3)cc1Cl,?,47.2%
COc1ccccc1CNC(=O)Cn1c(=O)ccc2cc(S(=O)(=O)N3CCC(C)CC3)ccc21,55.7%,9.9%
Cn1c(=O)c2c(nc(SCCCCC#N)n2Cc2ccccc2Cl)n(C)c1=O,-6.0%,-3.1%
Cc1cc(C(C#N)c2ccc(Cl)cc2)c(Cl)cc1NC(=O)c1cc(I)cc(I)c1O (stereo not drawn),11.2µM*,-31.2%[11.5 µM]
COc1ccccc1/C=C/C(=O)c1ccc(C)cc1OC,31.4%,0.0%
Cc1sc(NC(=O)c2ccco2)nc1-c1ccc2c(c1)N(C)C(=O)CO2,-0.9%,4.0%
COC(=O)c1cccc(NC(=O)c2cnc(C)cn2)c1,0.3%,82.3%
O=C(COC(=O)c1ccccc1-c1ccc(C(F)(F)F)cc1)c1cccc([N+](=O)[O-])c1,8.91µM*,10µM*
CC(C)NC(=O)/C(C#N)=C\c1ccc(O)cc1,7.8%,79.3%
Cn1c(=O)c2c(ncn2CCCOc2ccccc2)n(C)c1=O,-5.5%,9.9%
